Test results from PubChem BioAssay AID1508600 (Functional Genomics Laboratory (NCATS/FGL), 2020).
The campaign covered roughly 53,000 sequences. About 3,700 (7%) were called active. This is one part of a sample in which actives are shown more often than they occur.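 The calls were made as follows: active = gene knockdowns whose robust z-score for IL-1 alpha signal is at least 2 or at most -2, so actives lie on both sides; inactive = the rest.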

Test: Components of the Cytosolic LPS Sensing Pathway: Gene Identification via Genome-wide siRNA Screen;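 also: robust z of the log signal after scaling to non-targeting control siRNA wells of the plate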
Settings: RAW264.7 macrophages, IL-1a HTRF, actives lie on both sides, screened at 100 nM (by protocol), cells primed 5 h with Pam3CSK4 first
Outline: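 RAW264.7; siRNA 100 nM final, RNAiMAX, 48h 37 degrees C; Pam3CSK4 5 h; LipidA + TransIT-TKO 24 h; IL-1a HTRF; CellTiter-Glo viability; robust z vs negative-control median.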

z-score, inactive:
CCGACUAAUGCUAAAUCCATT against Pcgf1 0.897
GGACUUGAAACUUCUGGAUTT against Nudt16 0.453
CCAAGGGUUGUUAAGUAUUTT against Cdh26 1.08
GGAGCACAGUUUUGGUGCUTT against Olfr576 1.82
GGAGGGAAAACCACAAGACTT against Dppa4 0.514
GCAGCAUAGAGACUAAAUCTT against Usp17la 0.604
GGCUUAUCAGUCCAUGAAGTT against Dhrs11 -0.601
GGAGAGAAAUUUGACACUCTT against Mgrn1 -0.0326
CCUUAGAUAUCUACUGUAATT against Trim2 1.37
GGAUGAGGAGGAAAAGCUGTT against Nop2 -1.86
GUAGAGUGAUGAGAGGCCUTT against Vmn1r-ps8 -0.475
CGGAAGAUGUUAAAACUAUTT against Slc44a3 -1.33
CCACCAUCAUGAGAGAGGATT against Olfr350 0.00462
GGUCCUCAAUGAAAUGAGATT against Krt12 1.05
GGUAUCGACCACAGAUCAUTT against Plxnd1 1.77
GGAAAGCAGACAUCGACCUTT against Rps18 -0.848
CCAUUGGAUCCAUUCCUAUTT against Plcd3 -0.984
CCAUUCUACGAGAAUUGUATT against Dync1i2 -0.326
GGAAAGAAGAACCAAGCUCTT against Med6 -1.01
GGGAAAAGUGACUAGGCUUTT against Ngb -0.331
GCAUGCUGAGGGACACAGUTT against 1810055G02Rik -1.6
CCAAGCCAAGCAAUCUUGATT against Chat -0.247
GGACAGUUCGUGUUUGGUUTT against Wdfy2 0.0956
CCACUAUCCCACCAAUCACTT against Lypd8 -1.03
CCUUGAGUACUUAUUGCGUTT against Chac1 0.934
GCAAAGACGAAAUGCCGAGTT against Ttc32 -0.23
GGGCCAGCAAGGAAAGAAUTT against Pitx2 -1.37
UAGAAUUGAUUGAGGACUCTT against Ly6c1 0.602
CCCUAUGGACUGAGUUUGUTT against Olfr183 -0.036
CGUGGUCGUGAGAUGUUUGTT against Chid1 1.35
GGAUGAAGAACUGAAAUCUTT against Unc13b 0.167
GGUUUCGAGAAAACAACAATT against Miip 0.566
GGUUAUCUUGAAUAAAGCUTT against Zfp346 -0.303
GGUUCCUUAAUCACUUUGCTT against Ndufa9 -0.139
GGAUUUCAUUAUCCUGUUUTT against Zfp608 -1.19
GCGGUCAAAUGCAACAAACTT against Fabp5 -0.33
CCGGUAUUACAACAAGUACTT against Atp5j2 1.01
GGACAAGGAUAGUAGUAAGTT against Parp1 -0.122
GCAUCAAUUGUCAGGAAAUTT against Rev3l 0.807
GGACCACUAGACCUGAUAATT against Itgb1bp1 0.116
GGAUCUCAAUGUUCACUUGTT against Bpifb2 -0.817
GCAGGUUCACAAUGGAUUATT against Lrrc25 0.108
GGAUCUAGGAGCUGAUUAUTT against Mecr -1.18
CGAAAUUGUGAUGAUGAACTT against Mast1 -0.799
GCAUGGGCAUAACCGAAAGTT against Rex2 -0.332
GCUCUCACAGGAUAAGGCUTT against Cryga -0.126
CCUAGAGUCUCAGGACUGUTT against Actrt3 0.682
GGAUCCAGAAAGUCCAGAUTT against Nt5c3b 0.918
GCUCCUACUGUCCAGCAAUTT against Dusp18 -0.642
GGCUUAAGGUGAGAUAUUCTT against Sp9 -0.524
GGGUCAUGGACAAUAGAAATT against Olfr52 -0.833
GGUGGUUACCAUCUUACUUTT against Trhr 0.532
GCAUAAUAAGCCAAUUCUGTT against Med17 -0.355
GGAAUACAAAUUCAAGAUCTT against Vamp5 -0.82
CCCUAAGUAUAGGAUCGGATT against Macroh2a1 -1.07
GGUGGAGAAGAAAUCUAAGTT against Eif4g1 -0.344
CCAUUCUCCUCAGAUACUCTT against Slc25a17 -1.38
GGCUGUUAGAGGAAGAGAUTT against Ube3b 1.64
CGAUAUGAAGCGAAAUAUCTT against Pmpca 0.528
GGGCACUGACAAACGUAUUTT against Olfr433 -0.34
GGGCACACGUACCAACUAUTT against Mib2 -0.458
GGAUUUUCACAUUGCAUCUTT against Dmrtc1a 1.49
GGGUUGAUCCCUUUGAUUCTT against Pld4 -0.268
GGAGAGUGACAUCAUCGUATT against Obsl1 -0.0139
GCCUAUACAACCCUAUUGUTT against Kazn -0.879
GGCUAUAAAAGCACAGUUUTT against Slc25a26 -0.61
GUGGAAAUGUACUUCUCUGTT against Olfr257 0.435
GGUCUUCUCCAAGAUCUUCTT against Cyp26b1 1.03
GGUUAUGAUCGGCAUCGCUTT against Fam24a -1.46
CCGCAUGGAGCAUCUAAUATT against Tuft1 0.04
GAUCUGGCUGCUUCUUACCTT against Porcn -0.623
GCAAGACGCACUGUUACUGTT against Fam214a 0.196
GGGUUACUUUAGCUAUUUCTT against Rbm14 -1.11
GGAUCAUUGUUCUCUCAAGTT against Psmg2 0.186
GGGUAGUUUUGACUUUGUUTT against Schip1 0.472
GGCAUAUGCCAGUAUCGGUTT against Defb8 -0.595
GGCACCGCUAUUCAGAAUUTT against Fgf23 0.755
GGGCACAGACAUGUUUGAGTT against Padi3 -1.35
GAUACUUGGCUCCUAGAAGTT against Olfr803 -1.22
GGAACCAAAAGCCUGGCGATT against Pkd1l3 -1.68
GGAAGAGAAAGCAAAGUCATT against Ddx19a -0.43
GGUUUAGGGUCAAGAUAUUTT against Ttf2 -1.39
GGCGAUGAAGAAGUAAUUUTT against Appl2 -1.2
GGUCAAUAUUCUUAUGUCCTT against S1pr3 0.245
CCACAAAGAAUGCAUUACUTT against Eml3 -0.912
CGACUGUCGUUUGUUGAUGTT against Tktl2 -0.766
GCUCUUGUAAAUUUGUGAATT against Usp10 -0.331

z-score, active:
CCGACACAAGAUGCUCAGUTT against Tmem9 -2.3
GCCUCACUUGAUGAAAUGGTT against Sccpdh -2.13
GGGCUGACCAGUUUGAGUATT against Polr2h -2.7
GGCUGUGCUCAGGAUCAAATT against Olfr683 2.37
GGUGGUCAGGAAAUGAGUCTT against Lrch4 2.09
GGCACUCCUGAUGUUCUCUTT against Cyb561d2 -2.96
GGUGCAGAAUGCAAUGGAUTT against Ing3 2.51
GGAUUCUUGGAGCUCAUUATT against Stag3 -2.46
GGAUUUGAGGUUCAUAUAATT against Cdk20 -2.48
GGACCGUCAGUGUCAUGGATT against Zfp397 -2.55
GGCCACUGAUCAACUAAAGTT against Zfp110 2.27
CCUAGACGUGACUUAAUAUTT against Rabggtb 2.09
GCUUGAAUGGAGCGAAUCGTT against Chat 4.86
GGUAGAUCAUGGCCAUCCUTT against Ntf5 2.04
GGAUAUGCUCAGAGGUUUUTT against Pex11g 2.2
GGUGGACGUACUUUUUAACTT against Gata3 2.59
GGUGAAGAUUGAGAAGGAGTT against Aifm3 -2.05
GGAGCAUCUCAAACCUUCATT against Lancl3 -3.8
GGCAUCACAGAAGGUUUAUTT against Rock2 4.17
GCUAAGACAGAACUCUUCUTT against Nap1l5 3.14
GGAACGUGGAUCUUUUUAUTT against Wiz 2.42
